A selection: hits, their analogues and other compounds. The true share with any hit is near 11%.
JMJD2A Tudor inh: inhibitors of human JMJD2A Tudor domain; hit rate 4.4% among 390,000; AlphaScreen JMJD2A-Tudor / H3K4me3 peptide binding; O75164; Potency, µM (titrated, usually from 114 µM), for the others: at the top dose activity change, negative = inhibition, usual class: inhibitors; note: potency is the fitted concentration of half-maximal effect; % is set by controls: 0 for no effect and ±100 for the full control effect; nearly all actives have a fitted effect of over 50% in size
HP1b binding inh: HP1-beta chromodomain-methylated histone interaction inhibition | hit rate 0.56% among 390,000 | P83916 | AlphaScreen HP1-beta / biotin-H3K9me3 peptide binding | Potency, µM (highest dose often 114 µM), for the others: at the highest dose activity change, negative = inhibition, usual class: inhibitors; note: potency is the fitted concentration of half-maximal effect; nearly all actives have a fitted effect of over 70% in size
Target sequence (P83916 whole entry, looked up): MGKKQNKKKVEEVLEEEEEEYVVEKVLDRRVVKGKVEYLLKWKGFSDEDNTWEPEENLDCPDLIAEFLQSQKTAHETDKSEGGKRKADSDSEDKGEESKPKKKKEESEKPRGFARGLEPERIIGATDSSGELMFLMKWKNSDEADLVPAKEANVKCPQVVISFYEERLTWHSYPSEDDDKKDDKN
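HP1-beta protein (50 nM final) preincubated 30 min at room temperature with biotinylated H3(1-18)K9me3 peptide (50 nM) in PBS pH 7.4, 0.01% Tween-20, then compound added for 30 min. AlphaScreen streptavidin donor/nickel chelate acceptor beads (10 ug/mL final), 30 min dark, luminescence read.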
L3MBTL1 inh: blocks human L3MBTL1 | Q9Y468 | AlphaScreen L3MBTL1–H3K9me1 peptide binding | Potency, µM (titrated, usually from 57.1 µM), without a hit: top-dose activity, negative = inhibition, most hits filed as inhibitors | hit rate 0.66% among 230,000 | AID 485360; note: potency is the fitted concentration of half-maximal effect; % is set by controls: 0 for no effect and ±100 for the full control effect; nearly all actives have a fitted effect of over 60% in size
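L3MBTL1 (50 nM) pre-complexed 30 min with biotinylated H3(1-15)K9me1 peptide (75 nM), then compounds added for 30 min at room temperature; AlphaScreen streptavidin donor/nickel chelate acceptor beads (10 ug/mL final) read after 30 min dark incubation.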
G9a inh: G9a (human) methyltransferase inhibition; hit rate 8.8% among 350,000; G9a H3K9 monomethylation, AlphaScreen, 2 h; Q96KQ7; Potency, µM (doses to about 102 µM), for the others: top-dose activity, negative = inhibition, most hits filed as inhibitors; note: potency is the fitted concentration of half-maximal effect; % is set by controls: 0 for no effect and ±100 for the full control effect; nearly all actives have a fitted effect of over 75% in size
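AlphaScreen detection with an anti-monomethyl H3K9 antibody quantified product after a 2 h room-temperature reaction containing 500 nM biotinylated H3K9 peptide, 20 µM SAM and 20 nM enzyme, which had been preincubated 15 min with compound.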
PI5P4Ka inh: PI5P4K alpha (human) kinase inhibition; P48426; PI5P4Kalpha enzyme, ADP-Glo luminescence, 60 min; active compounds read low; max response, %; hit rate 1.2% among 330,000; AID 652105; active = max response of -50% or lower; inconclusive = between -30% and -50%; inactive = -30% or higher; note: value at the top dose of about 77 µM; % is set by controls: 0 for no effect and ±100 for the full control effect
Target sequence (P48426 whole entry, looked up): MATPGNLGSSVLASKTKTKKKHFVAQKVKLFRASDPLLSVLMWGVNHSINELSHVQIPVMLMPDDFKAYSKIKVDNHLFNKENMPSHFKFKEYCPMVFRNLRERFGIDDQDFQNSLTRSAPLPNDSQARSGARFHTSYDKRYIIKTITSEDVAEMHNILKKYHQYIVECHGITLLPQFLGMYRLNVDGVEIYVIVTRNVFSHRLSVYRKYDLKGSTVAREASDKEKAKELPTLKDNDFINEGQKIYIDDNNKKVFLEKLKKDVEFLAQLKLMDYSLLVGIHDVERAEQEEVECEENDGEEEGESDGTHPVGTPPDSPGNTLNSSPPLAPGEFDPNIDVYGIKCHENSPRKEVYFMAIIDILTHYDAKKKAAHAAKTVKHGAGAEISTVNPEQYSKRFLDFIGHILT
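ADP-Glo luminescence end-point after a 60 min room-temperature kinase reaction. PI5P4Kalpha and substrate in HEPES pH 7.4 buffer with EGTA, 0.1% CHAPS and 5% DMSO; ATP at 5 microM final.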
BAZ2B inh: BAZ2B (human) inhibition; Q9UIF8; AlphaScreen BAZ2B-H3K14Ac peptide displacement; Potency, µM (series often up to 114 µM), inactives show at the highest dose activity change, negative = inhibition, actives largely listed as inhibitors; hit rate 4.4% among 360,000; note: potency is the fitted concentration of half-maximal effect; % is set by controls: 0 for no effect and ±100 for the full control effect; nearly all actives have a fitted effect of over 60% in size
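Inhibition is scored as reduced AlphaScreen emission. The BAZ2B/b-H3(5-23)K14Ac complex (50 nM each) in PBS pH 7.4, 0.01% Tween-20 meets compound (up to 110 uM) for 30 min at RT before bead addition.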
ADP-Glo counter: counter-screen for PI5P4K inhibitors: ADP-Glo detection interference, no enzyme | 1,100 tested, under 10 active | ADP-Glo detection counter-screen, luciferase luminescence, no enzyme | shares compounds with PI5P4Ka inh | Potency, µM (series often up to 76.9 µM), without a hit: top-dose activity change, negative = inhibition, most hits filed as inhibitors
The depositor's hits bear a star; ? = inconclusive; . = no result shown; ! = not active in a repeat; [ ] = another dose, or the depositor's remark. Unless noted, calls come from the whole dose curve; as a rule, active = well fitted curve in the direction sought with a large enough effect; inconclusive = small, poorly fitted or top-dose-only effect, or another doubt; inactive = no such curve, though single readings can be large; an effect the other way counts as inactive or inconclusive.

SMILES | JMJD2A Tudor inh | HP1b binding inh | L3MBTL1 inh | G9a inh | PI5P4Ka inh | BAZ2B inh | ADP-Glo counter
CCN1CCN(Cc2ccc(NC(=O)c3cc(NC(=O)c4cc5cccc(OC)c5o4)cc(OC)c3)cc2C(F)(F)F)CC1 | ? | 8% | . | ? | -61*! | ? | 7%
COc1ccc(N2CC(O)=C(c3nc(-c4ccccc4)cs3)C2=N)cc1 | -18%[11.4 µM] | 2% | . | 11%[59 µM] | -53* | 3% | -2%
C[C@H]1CN=C(Nc2ccccc2)N1CCCC1CCCCC1 | -21% | 62% | 14% | 12% | 0 | -1% | -5%
COc1ccc(Cc2nnc(NS(=O)(=O)c3ccccc3)s2)cc1 | -9% | 3% | -1% | -38% | -26 | 0% | .
Cc1oc(-c2ccc(Cl)cc2)cc1C(=O)N1CCC1(C)C(=O)O (centres undefined) | . | . | . | . | -52* | . | -4%
CCN(CC)S(=O)(=O)c1ccc(C(=O)Nc2nc3c(Cl)cc(Cl)cc3s2)cc1 | -6% | 49%[57 µM] | . | 1%[59 µM] | . | 34% | .
O=C(CCn1ccc2cc(S(=O)(=O)N3CCCC3)ccc21)NCc1cccc(Br)c1 | -5% | 67% | . | 1%[59 µM] | . | 3% | .
CS(=O)(=O)Nc1ccc(C2=NN(C(=O)c3ccco3)C(c3ccc(F)cc3)C2)cc1 (centres undefined) | -19% | 9% | . | ? | -56* | . | -5%
Cc1cccc(NC(c2ccc(O)cc2)c2ccc3ccc(C)nc3c2O)n1 (centres undefined) | 45µM* | ? | . | 4.5µM* | -52* | ? | -9%
Cc1ccc([N+](=O)[O-])cc1Nc1nc(N2CCOCC2)nc(N2CCOCC2)n1 | -31% | 1% | 7% | -5% | -74* | -17% | -3%
CCN(CC)c1sc(S(=O)(=O)c2ccccc2)nc1S(=O)(=O)c1ccc(C)cc1 | -21% | 23% | . | -8%[59 µM] | . | -4% | .
O=C(c1ccco1)N1CCN(C(=O)N2CCCC2)CC1 | -17% | -6% | -9% | 13% | -1 | 7% | .
CCN(C(=O)COC(=O)c1ccccc1Cc1ccccc1)c1c(N)n(Cc2ccccc2)c(=O)[nH]c1=O | -10% | 17% | . | . | 20 | . | .
CC(=O)Nc1nc2ccccc2n1CCOc1ccccc1 | -16% | 25% | -29%[11.4 µM] | -4%[59 µM] | 0 | -12% | .
COc1ccc(C(=O)N2CCCC2(C)C(=O)O)cc1C(F)(F)F (centres undefined) | . | . | . | . | -87* | . | 1%
Cc1cc(NC(=O)c2cc(S(=O)(=O)N3CCCCC3)ccc2C)no1 | -33% | 35% | -26% | . | -54* | . | -8%
COc1ccc(Nc2ncnc3onc(C)c23)c(OC)c1 | -9% | 10% | . | 5%[59 µM] | . | 6%[57.1 µM] | .
CC1(C)OC2CC3C4CC(F)C5=CC(=O)C=C[C@@]5(C)[C@@]4(F)C(O)C[C@@]3(C)[C@]2(C(=O)CO)O1 (some centres undefined) | . | . | . | -12%[2.33 µM] | . | . | .
CCOC(=O)CSc1nc2c(c(=O)[nH]c(=O)n2C)n1Cc1ccccc1 | -15% | 18% | -4% | -13% | -3 | -3% | .
Cc1ccc(NC(=O)c2c3c(nc4ccccc24)CCC3)cc1S(=O)(=O)N(C)C | -30% | -14% | . | -39% | -52* | ? | 3%
COc1ccc(/C=C2\SC(=S)N(CCC(=O)NC3CCCC3)C2=O)cc1OC | -9% | -4% | . | 7% | 0 | 0% | .
CCc1noc(C)c1C(=O)N(CC(C)C)c1c(N)n(Cc2ccccc2)c(=O)[nH]c1=O | -11% | 20% | -3% | -8% | 1 | -4% | .
O=C(NCCc1ccc(Cl)cc1Cl)c1cccnc1 | -11% | ? | . | -3% | 6 | -4% | .
O=C(Cn1ncc2c([nH]c3ccccc32)c1=O)N1CCc2ccccc2C1 | -11% | 6% | . | 0%[59 µM] | -3 | -10% | .
COc1ccc(-c2nnc(C)c3nocc23)cc1 | ? | 23% | . | -13% | -66* | -26% | -10%
SMILES | JMJD2A Tudor inh | HP1b binding inh | L3MBTL1 inh | G9a inh | PI5P4Ka inh | BAZ2B inh | ADP-Glo counter
Cc1cc(C(=O)OCC(=O)Nc2c(F)cccc2F)c(C)n1-c1ccccc1 | 20µM* | ? | -18% | -14% | -75* | ? | -5%
O=c1oc2ccccc2cc1-c1csc(Nc2nc3c(F)cccc3s2)n1 | -14% | 35% | -3% | -12%[59 µM] | -55* | 15% | -5%
O=C(NCc1ccccc1Cl)c1cnc2sc(N3CCOCC3)nn2c1=O | -5% | 16% | . | -17%[59 µM] | . | -3% | .
CC1(OC(=O)CCc2ccccc2)C(=O)C=C2C=C(c3ccc(C#N)cc3)N(Cc3ccco3)C=C2C1=O (centres undefined) | ? | -19% | . | ? | -53* | -35% | 3%
O=S(=O)(Nc1ccccc1N1CCCCC1)c1ccc(Cl)s1 | ? | ? | . | -10% | -55* | -37% | 4%
O=C(NC1CCCC1)C(c1ccncc1)N(C(=O)c1csnn1)c1ccccc1F (centres undefined) | -7% | 12% | . | -8% | -52* | 4% | 10%
Cc1ccc(-n2ncc3c(N4CCCCCC4)ncnc32)cc1C | 16% | 62% | . | 8%[59 µM] | . | 46% | .
COCCNc1nc(NCCOc2ccccc2)c2sc(-c3ccccc3)cc2n1 | . | . | . | . | . | . | -1%
COc1cccc(CNC(=O)Cn2c(=O)ccc3cc(S(=O)(=O)N4CCCC4)ccc32)c1 | -12% | 20%[57 µM] | . | 2%[59 µM] | . | 1% | .
COc1cc(OC)cc(C(=O)Nc2nc3ccc(S(C)(=O)=O)cc3s2)c1 | -10% | 26% | 0% | -23% | -74* | -11% | -16%
Cc1ccc(C(=O)c2oc3ccccc3c2NC(=O)c2cc(=O)c3cc(C)ccc3o2)cc1 | -8% | 32% | . | -22%[59 µM] | . | 0% | .
O=[N+]([O-])c1ccc(-c2cc(-c3ccc(Cl)cc3)n[nH]2)cc1 | ? | 183% | -1% | 25µM* | -69* | -37% | 2%
CC1CCCCC1NC(=O)COC(=O)c1c2c(nc3ccccc13)/C(=C\c1ccco1)CC2 (centres undefined) | 45µM* | ? | . | . | -74* | . | -3%
Cc1ccc(CNC(=O)CCS(=O)(=O)c2ccc(Cl)cc2)cc1 | -12% | 33% | -3% | -17% | -94* | 1% | -10%
CC(=O)Nc1ccc2nc3c(=O)n(C)c(=O)n(C)c3nc2c1C | -11% | 19% | . | -6%[59 µM] | . | 1% | .
Cc1ccc(-n2ncc3c(=O)[nH]c(SCC(=O)NCC4CCCO4)nc32)cc1 (centres undefined) | -11% | 28% | 1% | . | -1 | . | .
COCCN(CC(=O)NCC1CCCO1)C(=O)CCC(=O)Nc1ccccn1 (centres undefined) | ? | -15% | -2% | -2% | -51* | -21% | 1%

Screens deposited in PubChem by National Center for Advancing Translational Sciences (NCATS).
